Screens (PubChem)
KKLEB tox: counter-screen for CF NF-kB inhibitors: cytotoxicity. KKLEB CF airway cells viability, ATPlite luminescence, overnight; hits give low values; cells stimulated with P. aeruginosa culture filtrate. activity change (cytotoxicity), % at 5 µM. AID 602141. 360,000 compounds, 0.36% hits;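 active = corrected activity change at or below -50% at 5 µM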
TROY NFkB inh: blocks TROY-dependent signaling in reporter cells. AID 1347056. 360,000 compounds, 0.98% hits. inhibition, % at 10 µM. Q293 LMP1-TROYcd NF-kB luciferase reporter, 4 h;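 active = compounds whose plate-normalised and pattern-corrected inhibition of the luciferase reporter signal at the single screening dose is 50% or more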
HIF-2a inh: inhibitors of HIF-2a; 786-0 RCC cells HIF-2a reporter, luciferase luminescence, overnight; inhibition, % at 18.8 µM; 360,000 compounds, 0.72% hits; AID 624352;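 active = inhibition of the luminescence signal of 40% or more relative to plate controls, in a single-dose primary screen at 18.75 µM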
CF NFkB block: inhibitors of cystic fibrosis induced NF-kB; KKLEB NF-kB-GFP reporter, PAF-induced, GFP fluorescence overnight; inhibition, % at 5 µM; 360,000 compounds, 0.86% hits; AID 588850;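 active = at least 50% inhibition at 5 µM, scaled per plate between neutral and stimulator controls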;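 also: PAF is a Pseudomonas aeruginosa culture filtrate used as stimulus; plate controls were PAF-stimulated DMSO wells for no effect and unstimulated DMSO wells for full effect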
TWEAK-Fn14 inh: TWEAK-Fn14 signaling inhibition. TWEAK-stimulated Fn14 reporter cells, luciferase luminescence, 8 h. inhibition, % at 10 µM. 360,000 compounds, 2% hits; in the data active = inhibition above about 50%
Peg3 prom inh-1: reduces Peg3 promoter-driven luciferase expression in HeLa. HeLa PEG-Prom luciferase reporter, luminescence, overnight. inhibition, % at 20 µM. 360,000 compounds, 1.7% hits. AID 588405;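 active = inhibition of at least 50% at 20 µM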
Peg3 prom inh-2: Peg3 promoter inhibition confirmation. HeLa PEG-Prom luciferase reporter, luminescence, overnight. 1,300 compounds, 84% hits. inhibition, % at 20 µM. shares compounds with Peg3 prom inh-1;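 active = at 20 µM dose, 40% or more inhibition averaged across four replicates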
* marks the source's active call; other numbers are inactive results; x = not tested or not shown. This is a sample that favours compounds with a hit; in the whole collection about 4% have one here.

SMILES	KKLEB tox	TROY NFkB inh	HIF-2a inh	CF NFkB block	TWEAK-Fn14 inh	Peg3 prom inh-1	Peg3 prom inh-2
CCCOc1ccc2cc(-c3ccccn3)c(=O)oc2c1	-46	64*	55*	-14	93*	74*	68*
CC(=O)Nc1cccc(-c2cc(NC=O)c3ncc(-c4ccc(C(C)=O)cc4)n3c2)c1	-34	25	-5	28	20	54*	56*
CC(=O)OCC(=O)[C@@]1(O)CC[C@H]2[C@@H]3CCC4=CC(=O)C=C[C@]4(C)[C@H]3C(=O)C[C@@]21C	18	-11	-147	19	-11	-5	x
CC(C)(C#N)NC(=O)C1CCCN1S(=O)(=O)c1ccc2ccccc2c1 (centres undefined)	-5	-2	14	7	0	7	x
O=C(NC1CCCC1)C(c1cccs1)N(Cc1ccco1)C(=O)c1csnn1 (centres undefined)	0	-5	19	-8	13	-8	x
CC(=O)n1cc([C@H]2C=C(C(=O)NCc3ccccc3)O[C@@H](OCc3ccc(CO)cc3)C2)c2ccccc21	-1	-11	34	13	13	55*	47*
CN(C)CCc1cc2c(c3c1ccc1ccccc13)OCO2	-3	-19	34	-38	-12	93*	93*
N/C(=N\OC(=O)c1ccccc1)c1ccccn1	0	75*	-44	-3	96*	95*	8
Cc1ccc(/C=C2\SC(=S)N(CCCC(=O)NC3CCCC3)C2=O)cc1	8	-13	74*	14	44	54*	49*
Cc1ccn(-c2ccc(NC(=O)c3cccs3)cc2)n1	-11	-23	-193	-29	8	-263	x
COc1ccc(/C=N/Nc2nncc3ccccc23)cc1	-40	-3	25	-44	43	56*	46*
CCNC(=O)c1c(NC(=O)c2cc(-c3cc(C)ccc3O)n[nH]2)sc2c1CCCC2	-33	16	-10	19	-6	60*	17
N/C(=N\OC(=O)/C=C/c1ccccc1)c1cccnc1	10	-71	-188	-5	-33	-176	x
OC[C@@H]1[C@@H](c2ccc(Cl)cc2)C(c2cccc(Cl)c2)=NN1c1ccccc1	-2	0	-3	34	62*	54*	65*
O=C(C=Cc1ccccn1)c1ccccc1	-13	15	-38	36	82*	101*	87*
CC(C)C[C@]1(c2ccccc2)ON(c2ccccc2C(F)(F)F)C1=O	5	1	25	-8	-11	33	x
COc1ccc(CC(N)c2csc(NC(=O)Nc3cc(OC)ccc3OC)n2)cc1 (centres undefined)	5	8	1	-13	-10	94*	96*
COc1cccc(Nc2nc(C(N)C3CCCCC3)cs2)n1 (centres undefined)	-5	-5	5	6	19	96*	63*
COc1cccc(C(=O)Nc2ccc3c(c2)C(=O)N(CCC(=O)O)C3=O)c1	2	12	-9	-9	18	5	x
Cc1ccccc1NC(=O)Nc1nc(C(N)Cc2ccccc2)cs1 (centres undefined)	-11	17	-8	8	-10	73*	42*
COc1ccc(-c2nc3c(c(SCC(=O)Nc4cccc(O)c4)n2)Cc2c(CO)cnc(C)c2O3)cc1	2	2	5	12	12	19	x
O=C1C(C=NCCN2CCOCC2)=C(O)c2ccccc21	-4	43	-204	-10	31	-302	x
COc1cccc(OCCn2cc(C(C)=O)c3ccccc32)c1	-12	2	-16	-5	23	-5	x
C/C(=N\N=C(N)N)c1cc(Cl)ccc1Cl	9	7	11	-3	-6	7	x
COc1ccc(S(=O)(=O)/N=C2\C=C(Nc3ccc(O)cc3)C(=O)c3ccccc32)cc1	-74*	35	1	101*	101*	104*	98*
c1ccc(-c2csc3ncnc(NCCCN4CCOCC4)c23)cc1	-1	26	7	-12	20	15	x
